Drawing on PubChem BioAssay (EPA / NIEHS), this text covers outcome and AC50 for eleven compounds.

Active and inactive are the calls of the source. How the source made its calls: active means hit-call score of the fitted dose curve at least 0.9, where 1 is the maximum; inactive means score below 0.9.

This assay can be described thus: CCTE_Simmons_MITO_max_resp_rate: CCTE's HepG2 Seahorse XF Respirometric Screening Assay at Maximal Respiratory State [uncoupled], Simmons Lab (AID 2284002). The note with it: actives raise or lower the signal. As for the experimental part:
CCTE_Simmons_MITO is cell-based, respirometric assay using HepG2 cells and a Seahorse XF Analyzer to measure oxygen consumption rates over four temporal phases spanning a total of 72 minutes: pre-injection (pre-treatment), basal (following test compound injection), maximal (following FCCP uncoupler injection), and inhibited (following rotenone/antimycin A injection)CCTE_Simmons_MITO_max_resp_rate is one of 4 assay components calculated from the CCTE_Simmons_MITO assay. It is designed to make measurements of maximal respiration using a form of respirometric reporter, as detected with […] signals by Seahorse XF96 technology. Data from the assay component CCTE_Simmons_MITO_max_resp_rate was analyzed at the endpoint, CCTE_Simmons_MITO_max_resp_rate_OCR, with bidirectional fitting relative to DMSO as the negative control and baseline of activity. Using a type of respirometric reporter, measures of maximal respiration for gain or loss-of-signal activity can be used to understand cellular oxygen consumption as it relates to cellular respiration. To generalize the intended target to other relatable targets, this assay endpoint is annotated to the mitochondria intended target family, where the subfamily is respiration.
Test chemicals were administered as a titrated series of 7 concentrations from 125 nM up to 100 uM [final] prior to kinetic endpoint detection at 6 minute intervals [3 min mix followed by 3 minutes measure] for 72 minutes. Three biological replicates of technical singles were run for every chemical concentration tested. Dimethylsulfoxide [DMSO] was used as the vehicle control. The electron transport chain inhibitor fenpyroximate was used as the positive control for decreased basal respiration and was administered as a titrated series of 6 concentrations from 250 nM up to 2.75 uM [final] with technical triplicates for the top concentration only. The uncoupler 2,4-dintirophenol was used as the positive control for increased basal respiration and was administered as a titrated series of 6 concentrations from 938 nM up to 40 uM [final] with technical triplicates for the top concentration only. A Seahorse XF Analzyer is required to measure the response.
Regarding `CCOc1ccc2[nH]cc(C(=O)NCc3ccccc3)c(=O)c2n1`, the outcome was inactive.

As usually defined, the AC50 is the midpoint of the concentration-response curve, whichever way the signal moves. Consider `Cc1nccn1-c1ccc(Sc2cccc(C3(C(N)=O)CCOCC3)c2)cc1`, for which the AC50 is 5.55 µM (active).

As to `CCc1ccc(O)c(C(C)(C)C)c1`, the outcome was inactive.

On to `NC(=O)NN=Cc1ccc([N+](=O)[O-])o1`, for which the outcome was inactive.

In the case of `O=C1CN(N=Cc2ccc([N+](=O)[O-])o2)C(=O)N1`, the AC50 was 12.7 µM (active).

`O=C(O)c1cccc(C[C@@H]2COc3ccc(OCc4nc5cc(F)ccc5s4)cc3[C@@H]2O)c1`: the half-maximal activity concentration (AC50) is 25 µM (active).

As for `CCCCCCCC1CCC(=O)O1` (stereo unspecified), the result was inactive.

As for `CCN(CC)C(=S)SSC(=S)N(CC)CC`, the compound was classed as inactive.

For the compound `CC(C)c1nnc2ccc(-c3ocnc3-c3cc(F)ccc3F)cn12`, the AC50 is 76.2 µM (active).

In the case of `O=C(NO)C1(NS(=O)(=O)c2ccc(Oc3ccc(F)cc3)cc2)CCOCC1`, the AC50 was 31.2 µM (active).

On to `C=CCc1cc(S(=O)(=O)c2ccc(O)c(CC=C)c2)ccc1O`, for which the AC50 was 8.67 µM (active).
